Test systems include TYRO3; ULK1; ULK2; ULK3; VRK2; WEE1; WEE2; WNK1; WNK2; WNK3; WNK4.
Common to all, as to conditions: concentration: 1 μM, replicates: in singlicate; n = 1
The subject of assay [1] is TYK2(JH2domain-pseudokinase).
In another assay the test system is T1, VEGFR2.
T1 construct: gene KDR

The next assay relates to T2, VPS34.
T2 construct: gene PIK3C3

The subject of the next assay is T3, YANK1.
T3 construct: gene STK32A

A further assay deals with T4, YANK2.
T4 construct: gene STK32B

The subject of another assay is T5, YANK3.
T5 construct: gene STK32C

A further assay concerns T6, YES.
T6 construct: gene YES1

The test system of the next assay is T7, YSK1.
T7 construct: gene STK25

In a further assay the test system is T8, YSK4.
T8 construct: gene MAP3K19

We go through nine compounds from article PMC5540273 (PLoS ONE, 2017).
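Note: KINOMEscan kinase panel screen.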

With `Cc1occc1-c1ncc(OC[C@@H](N)Cc2c[nH]c3ccccc23)cc1-c1ccc2[nH]nc(C)c2c1.O=C(O)C(F)(F)F` [GSK682037], the “%Inh” value in [1] came out at 0%; with TYRO3 it was 0%; in the assay with ULK1, 4%; in the assay on ULK2, 0%; in the assay on ULK3 it was 3%; in the assay with VEGFR2 it was 7%. Also, the “%Inh” value in the assay on VPS34 was found to be 3%; in the assay on VRK2, 78%; in the assay with WEE1 it was 5%; in the assay on WEE2, 8%; in the assay on WNK1 it was 11%; with WNK2, 7%. The “%Inh” value in the assay with WNK3 came out at 0%; in the assay with WNK4 it was 0%; in the assay with YANK1 it was 96.5%; in the assay with YANK2, 95%; with YANK3 it was 94.5%; with YES, 38%. In addition, the “%Inh” value in the assay with YSK1 was 17%; in the assay on YSK4, 99.5%.

Turning to `Cc1ccc(C)c(NC(=O)NC2CCN(c3ccnc(Nc4ccc(F)cc4)n3)C2)c1` (stereo not drawn) [GSK1379720], the “%Inh” value came to 48% in assay [1]; 0% in the assay on TYRO3; 0% with ULK1; 0% with ULK2; 10% with ULK3; 0% in the assay on VEGFR2. The “%Inh” value in the assay on VPS34 amounted to 0%; with VRK2, 45%; in the assay with WEE1 it was 4%; with WEE2, 0%; with WNK1 it was 5%; in the assay on WNK2, 0%. In addition, the “%Inh” value in the assay on WNK3 amounted to 43%; with WNK4, 48%; in the assay with YANK1, 0%; with YANK2, 0%; with YANK3, 28%; in the assay with YES it was 9%. Also, the “%Inh” value with YSK1 was 0%; with YSK4 it was 29%.

For the compound `CN(C)Cc1ccc(-c2ccc3c(Nc4ccc(Oc5ccccn5)cc4)ccnc3c2)o1` [GW567148], the “%Inh” value in assay [1] turned out to be 18%; in the assay with TYRO3, 38%; in the assay on ULK1, 19%; in the assay on ULK2, 0%; with ULK3 it was 5%; in the assay on VEGFR2, 17%. In addition, the “%Inh” value came to 0% in the assay on VPS34; 4% in the assay on VRK2; 0% in the assay with WEE1; 2% with WEE2; 17% in the assay with WNK1; 14% with WNK2. Also, the “%Inh” value came to 46% with WNK3; 19% in the assay with WNK4; 0% with YANK1; 0% in the assay on YANK2; 20% with YANK3; 64% with YES. For the same compound, the “%Inh” value with YSK1 is listed as 0%; in the assay on YSK4, 30%.

With `O=C(NC1CCN(c2ccnc(Nc3ccc(F)cc3)n2)C1)c1cc2ccccc2s1` (stereo not drawn) [GSK1379716], the “%Inh” value in assay [1] came to 31%; in the assay on TYRO3, 0%; with ULK1 it was 0%; in the assay with ULK2 it was 1%; with ULK3, 32%; in the assay with VEGFR2, 0%. Further, the “%Inh” value with VPS34 worked out at 38%; in the assay on VRK2, 0%; with WEE1 it was 50%; with WEE2 it was 0%; with WNK1 it was 20%; with WNK2, 22%. Moreover, the “%Inh” value in the assay on WNK3 is recorded as 33%; in the assay with WNK4, 46%; in the assay with YANK1, 0%; in the assay on YANK2, 20%; in the assay on YANK3 it was 29%; in the assay with YES, 20%. Further, the “%Inh” value is given as 19% with YSK1 and 14% in the assay with YSK4.

`c1ccc(-c2cnc3nccnn23)cc1` [AH20685]: the “%Inh” value amounted to 3% in [1]; 0% in the assay with TYRO3; 5% with ULK1; 0% in the assay on ULK2; 0% in the assay with ULK3; 0% with VEGFR2. For the same compound, the “%Inh” value was 0% in the assay on VPS34; 0% with VRK2; 33% in the assay on WEE1; 0% in the assay on WEE2; 0% with WNK1; 2% with WNK2. Besides, the “%Inh” value in the assay on WNK3 came out at 1%; in the assay on WNK4, 0%; in the assay with YANK1, 6%; in the assay on YANK2, 0%; with YANK3, 0%; with YES, 0%. The “%Inh” value in the assay on YSK1 and in the assay on YSK4 was 0% each time.

`COc1ccc(Nc2nccc(NCCNC(=O)c3cc4ccccc4s3)n2)cc1` [GSK1379896]: the “%Inh” value came out at 0% in [1]; 11% in the assay with TYRO3; 14% in the assay on ULK1; 0% with ULK2; 0% in the assay with ULK3; 0% in the assay on VEGFR2. The “%Inh” value is on record as 18% in the assay on VPS34; 17% with VRK2; 14% in the assay on WEE1; 0% with WEE2; 6% in the assay with WNK1; 55% in the assay on WNK2. Also, the “%Inh” value with WNK3 stood at 10%; in the assay with WNK4, 29%; with YANK1 it was 12%; in the assay on YANK2 it was 0%; in the assay on YANK3 it was 0%; in the assay on YES it was 5%. The “%Inh” value in the assay with YSK1 and in the assay with YSK4 was 0% in each case.

For the compound `Nc1n[nH]c2cnc(-c3ccccc3)cc12` [SB-642124], the “%Inh” value stood at 85% in [1]; 9% with TYRO3; 50% in the assay on ULK1; 22% in the assay with ULK2; 35% in the assay with ULK3; 0% in the assay with VEGFR2. The “%Inh” value turned out to be 0% with VPS34; 35% in the assay with VRK2; 19% in the assay with WEE1; 0% in the assay on WEE2; 8% in the assay with WNK1; 2% with WNK2. Besides, the “%Inh” value in the assay on WNK3 was determined as 33%; in the assay with WNK4 it was 38%; with YANK1, 12%; with YANK2, 0%; with YANK3 it was 17%; in the assay on YES, 24%. In addition, the “%Inh” value in the assay on YSK1 was 1%; in the assay with YSK4 it was 95.9%.

On to `CCCCc1nn2ncccc2c1-c1ccnc(Nc2ccc(N3CCN(C)CC3)cc2)n1` [GW684941], for which the “%Inh” value in [1] amounted to 93%; in the assay with TYRO3 it was 1%; in the assay with ULK1 it was 23%; in the assay with ULK2, 6%; in the assay on ULK3, 17%; in the assay with VEGFR2, 94%. Besides, the “%Inh” value in the assay on VPS34 came out at 15%; in the assay on VRK2 it was 50%; in the assay on WEE1, 4%; in the assay with WEE2 it was 9%; in the assay on WNK1 it was 11%; with WNK2, 31%. In addition, the “%Inh” value came out at 54% with WNK3; 56% with WNK4; 78% in the assay with YANK1; 74% in the assay on YANK2; 25% with YANK3; 81% in the assay on YES. The “%Inh” value in the assay with YSK1 came out at 0%; in the assay on YSK4, 57%.

`Cc1ccc(C(=O)N2CC[C@@H](O)C2)cc1-n1c(C)cc(OCc2ccc(F)cc2F)c(Br)c1=O`: the “%Inh” value (in [1]; in the assay with TYRO3; in the assay with ULK1; with ULK2; in the assay on ULK3; with VEGFR2) was 0% in each case. The “%Inh” value with VPS34, in the assay with VRK2, in the assay on WEE1, with WEE2, in the assay on WNK1 and in the assay on WNK2 was 0% in each case. Moreover, the “%Inh” value in the assay on WNK3 turned out to be 0%; in the assay with WNK4 it was 0%; in the assay with YANK1 it was 0%; with YANK2, 0%; in the assay on YANK3, 0%; in the assay on YES, 20%. The “%Inh” value with YSK1 and in the assay on YSK4 was 0% in each case.
